# Laboratory results as given in PubChem BioAssay.
# Where “and” joins values, the source holds several entries; their conditions need not be identical. Equal entries are not always repeated. For some assays here: Results with a measured potency or affinity are listed apart. A structure can be active in one record and inactive in another. Calls of active or inactive are those of the source.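 Rule for the calls, unless noted: active = thallium flux through the channel raised or lowered by more than 3 SD from vehicle-only wells, actives on both sides; inactive = the rest.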
# How the values were obtained:
# [1] = polyglutamine-triggered caspase-3 activation inhibitors, cell-based (AID 1583); details: polyglutamine-induced caspase-3 activation, cell assay; stronger effect = higher value;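 tested at 10 µM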
# [2] = suppressors of polyQ aggregation in yeast, 75Q-TubU reporter (AID 1593); details: Yeast 75Q polyglutamine aggregation reporter
# [3] = rescue of polyQ-huntingtin neuronal dysfunction in worms, whole organism, C. elegans mechanosensory neurons, N-terminal huntingtin (AID 1599); details: touch response, stronger effect = higher value
# [4] = inhibitors of mitochondrial cytochrome c release, biochemical, purified mitochondria (AID 1603); details: stronger effect = lower value;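 note: mouse liver mitochondria challenged with calcium chloride; signal normalized to the plate average as 100%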
# [5] = inhibitors of polyQ protein aggregation (AID 1604); details: polyglutamine-induced protein aggregation inhibition assay; stronger effect = higher value; tested at 2.5 µM
# [6] = enhancers of glutamate uptake in motor neurons, MN-1 cell line (AID 1612); details: MN-1 motor neuron cells, stronger effect = higher value;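 note: tested at 1 µM final; 0% = mean of DMSO vehicle wells on each plate; positive means more glutamate uptake than control and negative means less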
# [7] = suppressors of polyglutamine aggregation in yeast, 75Q-TubH (AID 1616); details: S. cerevisiae 75Q-TubH polyglutamine aggregation suppression; stronger effect = higher value
# [8] = Cy5 fluorescence interference with SSB-bound oligo, artefact control for HCV NS3 helicase inhibitor project, biochemical, NIH Clinical Collection, E. coli SSB (AID 743268; call rule not given here)
# [9] = tested on: Hepatitis C virus NS3 helicase; assay: HCV NS3 helicase inhibitors, primary screen, biochemical, fluorescence polarization, NIH Clinical Collection (AID 743270; call rule not given here); details: NS3 helicase binding to Cy5-dT15 DNA, stronger effect = higher value, concentration not given here
# [10] = biological target: Single-stranded DNA-binding protein (Escherichia coli (strain K12)) (UniProt P0AGE0); assay: E. coli SSB displacement from DNA, counter-screen for HCV NS3 helicase inhibitor project, biochemical, fluorescence polarization, NIH Clinical Collection (AID 743271; in the data active = inhibition above about 28%); details: stronger effect = higher value, concentration not given here
# [11] = fluorescence interference in NS3h assay format, artefact control for HCV NS3 helicase inhibitor project, biochemical, NIH Clinical Collection (AID 743272; call rule not given here;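 note: HCV NS3 helicase with a Cy5 labelled single stranded DNA probe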); details: fluorescence interference counterscreen, stronger effect = lower value
# [12] = viability rescue of complex I mutant cybrids, primary screen, cell-based, galactose medium, ATP luminescence (AID 1645843;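 active = z-score of at least 1.8 in each of two replicates, scored against plate mean and spread of sample wells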;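 note: positive z means more ATP and so rescue of galactose-driven cybrid death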); details: complex I mutant cybrid cells, 72 h, stronger effect = higher value
# [13] = tested on: F380Y/beta4; assay: modulators of BK channel variants, profiling panel, selectivity assay, cell-based, U2OS BacMam, thallium flux, beta subunits (AID 1259406); details: at 30 µM;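 note: initial slope of Thallos dye fluorescence rise after thallium is added; log ratio against the mean of 0.3% DMSO vehicle wells on the same plate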
# [14] = biological target: Calcium-activated potassium channel subunit alpha-1 (Homo sapiens) + Leucine-rich repeat-containing protein 26 (Homo sapiens) (UniProt Q12791+Q2I0M4); assay: as above; details: F380Y/Slo1WT/gamma1, at 30 µM
# [15] = tested on: R275C; assay: as above; details: at 30 µM
# [16] = tested on: R275C/beta1; assay: as above; details: at 30 µM
# [17] = tested on: R275C/beta2Delta; assay: as above; details: at 30 µM
# [18] = tested on: R275C/beta4; assay: as above; details: at 30 µM
# [19] = tested on: R275C/Slo1WT/beta2; assay: as above; details: at 30 µM
# [20] = LFS_MB_P medulloblastoma growth inhibition, cell-based, chromothripsis tumors, cisplatin or BGB combos (AID 1671449; in the data active = inhibition above about 80%;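 note: cells exposed for 96 hours; 0% = vehicle DMSO and 100% = killing by high DMSO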); details: LFS_MB_P medulloblastoma cells
# Calcium-activated potassium channel subunit alpha-1 (Homo sapiens) + Leucine-rich repeat-containing protein 26 (Homo sapiens), sequence (Q2I0M4 whole entry, looked up, one chain of several): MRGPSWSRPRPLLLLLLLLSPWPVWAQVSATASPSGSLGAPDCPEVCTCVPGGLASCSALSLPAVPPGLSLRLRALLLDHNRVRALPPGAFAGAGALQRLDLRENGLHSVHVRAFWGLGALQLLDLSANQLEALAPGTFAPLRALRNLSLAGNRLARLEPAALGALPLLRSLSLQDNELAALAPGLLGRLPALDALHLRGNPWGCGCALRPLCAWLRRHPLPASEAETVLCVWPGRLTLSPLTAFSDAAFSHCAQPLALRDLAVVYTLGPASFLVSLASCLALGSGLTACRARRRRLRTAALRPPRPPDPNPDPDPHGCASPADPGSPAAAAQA
smiles,measurement,setting,value
CCCNCC(O)COc1ccccc1C(=O)CCc1ccccc1 (stereo not drawn),inhibition,[1],-14.1%
same,score,[2],1.02
same,rescue above control,[3],2.07
same,cytochrome c release ratio,[4],1.16
same,inhibition of aggregation,[5],21.6%
same,glutamate uptake change,[6],9.21%
same,aggregation suppression score,[7],0.81
same,fluorescence ratio,[8],1.02 (inactive)
same,inhibition,[9],-5% (inactive)
same,inhibition,[10],-2% (inactive)
same,fluorescence ratio,[11],0.99 (inactive)
same,z-score,[12],-1.23 (inactive) and -1.36 (inactive) and -0.68 (inactive)
same,log fold change Tl+ flux,[13],0.161 (active)
same,log fold change Tl+ flux,[14],0.00467 (inactive)
same,log fold change Tl+ flux,[15],0.00823 (inactive)
same,log fold change Tl+ flux,[16],0.184 (active)
same,log fold change Tl+ flux,[17],0.136 (active)
same,log fold change Tl+ flux,[18],0.153 (active)
same,log fold change Tl+ flux,[19],0.0285 (inactive)
NS(=O)(=O)c1cc(C2(O)NC(=O)c3ccccc32)ccc1Cl (stereo not drawn),inhibition,[1],2.88%
same,score,[2],1.55
same,rescue above control,[3],-4.25
same,cytochrome c release ratio,[4],0.9
same,inhibition of aggregation,[5],77%
same,glutamate uptake change,[6],-2.06%
same,aggregation suppression score,[7],1.49
same,fluorescence ratio,[8],0.81 (inactive)
same,inhibition,[9],-2.27% (inactive)
same,inhibition,[10],1.05% (inactive)
same,fluorescence ratio,[11],1 (inactive)
same,z-score,[12],0.15 (inactive)
same,log fold change Tl+ flux,[13],-0.0276 (inactive)
same,log fold change Tl+ flux,[14],-0.00177 (inactive)
same,log fold change Tl+ flux,[15],-0.0359 (inactive)
same,log fold change Tl+ flux,[16],-0.0254 (inactive)
same,log fold change Tl+ flux,[17],-0.0423 (inactive)
same,log fold change Tl+ flux,[18],-0.0855 (inactive)
same,log fold change Tl+ flux,[19],0.0191 (inactive)
Cc1ccc(C)c(OCCCC(C)(C)C(=O)O)c1,inhibition,[1],5.02%
same,score,[2],-0.33
same,rescue above control,[3],6.5
same,cytochrome c release ratio,[4],0.86
same,inhibition of aggregation,[5],39.4%
same,glutamate uptake change,[6],0.82%
same,aggregation suppression score,[7],-0.02
same,fluorescence ratio,[8],1.06 (inactive)
same,inhibition,[9],0.45% (inactive)
same,inhibition,[10],1.05% (inactive)
same,fluorescence ratio,[11],0.96 (inactive)
same,z-score,[12],0.125 (inactive) and 0.18 (inactive)
same,log fold change Tl+ flux,[13],0.0166 (inactive)
same,log fold change Tl+ flux,[14],0.0687 (inactive)
same,log fold change Tl+ flux,[15],0.0109 (inactive)
same,log fold change Tl+ flux,[16],0.0657 (inactive)
same,log fold change Tl+ flux,[17],0.0312 (inactive)
same,log fold change Tl+ flux,[18],-0.0122 (inactive)
same,log fold change Tl+ flux,[19],0.088 (inactive)
CN(C)CCOC(c1ccc(Cl)cc1)c1ccccn1 (stereo not drawn),inhibition,[1],-21.2%
same,score,[2],1.7
same,rescue above control,[3],-1.97
same,cytochrome c release ratio,[4],0.83
same,inhibition of aggregation,[5],44.8%
same,glutamate uptake change,[6],21.1%
same,aggregation suppression score,[7],1.21
same,fluorescence ratio,[8],1.05 (inactive)
same,inhibition,[9],-5% (inactive)
same,inhibition,[10],-3.53% (inactive)
same,fluorescence ratio,[11],1.03 (inactive)
same,z-score,[12],1.09 (inactive)
same,log fold change Tl+ flux,[13],0.0228 (inactive)
same,log fold change Tl+ flux,[14],0.0613 (inactive)
same,log fold change Tl+ flux,[15],0.0106 (inactive)
same,log fold change Tl+ flux,[16],-0.0266 (inactive)
same,log fold change Tl+ flux,[17],0.0559 (inactive)
same,log fold change Tl+ flux,[18],0.0288 (inactive)
same,log fold change Tl+ flux,[19],-0.0144 (inactive)
O=c1[nH]cc(F)c(=O)[nH]1,inhibition,[1],7.47%
same,score,[2],0.35
same,rescue above control,[3],-13.1
same,cytochrome c release ratio,[4],0.98
same,inhibition of aggregation,[5],41.6%
same,glutamate uptake change,[6],-1.19%
same,aggregation suppression score,[7],0.203
same,fluorescence ratio,[8],0.97 (inactive)
same,inhibition,[9],-3.18% (inactive)
same,inhibition,[10],-0.48% (inactive)
same,fluorescence ratio,[11],0.92 (inactive)
same,z-score,[12],6.85 (active) and -1.25 (inactive) and 2.99 (active)
same,inhibition,"[20]; at 0.5 µM, stronger effect = higher value",4.15% (inactive)
same,inhibition,"[20]; measured here: combination with BGB IC20, at 0.005 µM",0.419%
same,inhibition,"[20]; measured here: combination with BGB IC40, at 0.005 µM",-26%
same,inhibition,"[20]; measured here: combination with BGB IC40, at 0.05 µM",-17%
same,inhibition,"[20]; measured here: combination with cisplatin, at 0.5 µM, stronger effect = higher value",59.2%
same,inhibition,"[20]; measured here: combination with cisplatin, at 5 µM, stronger effect = higher value",-27.9%
same,log fold change Tl+ flux,[13],-0.0444 (inactive)
same,log fold change Tl+ flux,[14],-0.0276 (inactive)
same,log fold change Tl+ flux,[15],-0.0492 (inactive)
same,log fold change Tl+ flux,[16],0.0262 (inactive)
same,log fold change Tl+ flux,[17],-0.0331 (inactive)
same,log fold change Tl+ flux,[18],-0.0876 (inactive)
same,log fold change Tl+ flux,[19],0.0575 (inactive)
NC(=O)c1cnccn1,inhibition,[1],-0.34%
same,score,[2],1.27
same,rescue above control,[3],-9.49
same,cytochrome c release ratio,[4],1.22
same,inhibition of aggregation,[5],69.8%
same,glutamate uptake change,[6],25.2%
same,aggregation suppression score,[7],0.921
same,fluorescence ratio,[8],0.1 (active)
same,inhibition,[9],-4.09% (inactive)
same,inhibition,[10],-2.76% (inactive)
same,fluorescence ratio,[11],0.96 (inactive)
same,z-score,[12],0.985 (inactive) and -0.015 (inactive)
same,log fold change Tl+ flux,[13],0.0145 (inactive)
same,log fold change Tl+ flux,[14],-0.0208 (inactive)
same,log fold change Tl+ flux,[15],-0.0218 (inactive)
same,log fold change Tl+ flux,[16],0.0553 (inactive)
same,log fold change Tl+ flux,[17],-0.0119 (inactive)
same,log fold change Tl+ flux,[18],-0.0116 (inactive)
same,log fold change Tl+ flux,[19],0.0474 (inactive)
Cc1ccc(-c2cc(C(F)(F)F)nn2-c2ccc(S(N)(=O)=O)cc2)cc1,inhibition,[1],23.5%
same,score,[2],-0.03
same,rescue above control,[3],17.2
same,cytochrome c release ratio,[4],4.42
same,inhibition of aggregation,[5],77%
same,glutamate uptake change,[6],-10.9%
same,aggregation suppression score,[7],0.638
same,fluorescence ratio,[8],1.06 (inactive)
same,inhibition,[9],-14.1% (inactive)
same,inhibition,[10],-0.48% (inactive)
same,fluorescence ratio,[11],1.02 (inactive)
same,z-score,[12],2.48 (active) and 1.33 (inactive) and 1.65 (inactive)
same,log fold change Tl+ flux,[13],0.0167 (inactive)
same,log fold change Tl+ flux,[14],-0.0327 (inactive)
same,log fold change Tl+ flux,[15],-0.00943 (inactive)
same,log fold change Tl+ flux,[16],0.012 (inactive)
same,log fold change Tl+ flux,[17],-0.0274 (inactive)
same,log fold change Tl+ flux,[18],-0.00588 (inactive)
same,log fold change Tl+ flux,[19],-0.0385 (inactive)
COc1ccc(OC)c(C(O)CNC(=O)CN)c1 (stereo not drawn),inhibition,[1],-17.3%
same,score,[2],1.3
same,rescue above control,[3],-4.55
same,cytochrome c release ratio,[4],1.63
same,inhibition of aggregation,[5],41.7%
same,glutamate uptake change,[6],-11.6%
same,aggregation suppression score,[7],1.16
same,fluorescence ratio,[8],1 (inactive)
same,inhibition,[9],-2.27% (inactive)
same,inhibition,[10],-2.76% (inactive)
same,fluorescence ratio,[11],1.02 (inactive)
same,z-score,[12],0.54 (inactive)
same,log fold change Tl+ flux,[13],0.0115 (inactive)
same,log fold change Tl+ flux,[14],0.0303 (inactive)
same,log fold change Tl+ flux,[15],-0.0312 (inactive)
same,log fold change Tl+ flux,[16],-0.0304 (inactive)
same,log fold change Tl+ flux,[17],-0.0183 (inactive)
same,log fold change Tl+ flux,[18],0.00841 (inactive)
same,log fold change Tl+ flux,[19],0.0391 (inactive)
